# Results taken from PubChem BioAssay.
# “And” between values parts separate entries of the source, which are not always exact repeats. Equal entries are not always repeated. Inconclusive results are not listed. The source made the active and inactive calls.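 How the source made its calls, unless noted: active means normalized viability below 100% at a tested concentration; inactive means the rest.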
# Columns and labels:
# [1] = stimulators of nuclear beta-catenin in C2C12, primary screen, imaging, WNT3A-conditioned medium, mouse C2C12, NPC library (AID 1117326; in the data active means nuclear beta-catenin stimulation mostly above about 4.2%, no sharp cut-off; inactive means mostly below about 10%); conditions: stronger effect = higher value
# [2] = stimulators of insulin release from INS-1E, primary screen, cell-based, 5 mM glucose, NPC library (AID 1117329;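 active means compound raises insulin release from rat beta cells at 5 mM glucose, no numeric limit stated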); conditions: rat INS-1E insulin secretion, at 10 µM, stronger effect = higher value
# [3] = growth inhibition of GSK3B-pretreated HCT116 cells – cell-based, CellTiter-Glo, 0.2 to 20 µM (AID 1117336;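 active means compounds lowering colon cancer cell viability after pretreatment blocking the GSK3B kinase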); conditions: HCT116 viability after GSK3B inhibitor, at 20 µM, stronger effect = higher value
# [4] = inhibition of endothelial tube formation, primary screen, imaging, VEGF stimulated, CD31 staining, tube area, NPC library (AID 1117340;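 active means compound that reduces growth-factor-driven endothelial tube area in a mixed cell culture, no cutoff stated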); conditions: VEGF-stimulated ADSC/ECFC co-culture, at 10 µM, stronger effect = higher value
# [5] = glucagon-like peptide 1 release enhancers, primary assay, NCI-H716 cell line, NPC library (AID 1117341;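 active means compound raises GLP1 secretion from the human gut endocrine cells, with no numeric limit stated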); conditions: NCI-H716 cells, at 10 µM, stronger effect = higher value
# [6] = HCT116 colon cancer cell growth inhibition, primary screen, CellTiter-Glo luminescence, NPC library (AID 1117342;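 active means compounds that lower survival of HCT116 colon cancer cells in the luminescence readout, no numeric limit stated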); conditions: at 20 µM (top of the series)
# [7] = CellTiter-Glo luminescent readout of SW480 viability loss, NPC library primary (AID 1117343;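 active means compounds that lower viability of the colon cancer cells in the luminescence readout, with no numeric limit stated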); conditions: CellTiter-Glo luminescence; at 20 µM (top of the series) unless noted
# [8] = decreased DLD-1 cellular survival, CellTiter-Glo luminescent readout, NPC compound collection, primary HTS (AID 1117346;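 active means compounds that lower survival of DLD-1 colon cancer cells in the luminescence readout, no cutoff given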); conditions: DLD-1 viability, CellTiter-Glo luminescence; at 20 µM (top of the series)
# [9] = growth inhibition of DIPG glioma cells, dose response, cell-based, JHH-DIPG-1, MIPE4.0, CellTiter-Glo, qHTS (AID 1347062; cut-off not given, nearly all actives have AC50 up to about 27 µM); conditions: JHH-DIPG-1 viability, CellTiter-Glo ATP luminescence
# [10] = growth inhibition of DIPG glioma cells, dose response, cell-based, SU-DIPG-IV, MIPE4.0, CellTiter-Glo, qHTS (AID 1347063; cut-off not given, nearly all actives have AC50 up to about 30 µM;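 further: compound exposure lasted 48 hours before the viability readout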); conditions: SU-DIPG-IV viability, CellTiter-Glo ATP luminescence
# [11] = SU-DIPG-VI glioma cell viability, MIPE4.0 library, CellTiter-Glo luminescence, qHTS (AID 1347066; cut-off not given, nearly all actives have AC50 up to about 30 µM;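 further: cells exposed to compound for 48 hours before readout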); conditions: CellTiter-Glo ATP luminescence
# [12] = survival rescue of mitochondrial mutant cells in low glucose, primary screen, MELAS cybrids, Rieske KO mouse fibroblasts, CellTiter-Glo (AID 1508586;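 active means mean z-score across replicates of 1.96 or higher in either the MELAS or the Rieske mutant cell line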;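 further: z relative to plate mean and SD of compound and empty wells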)
# [13] = ovarian cancer cell viability with rucaparib, profiling panel, oncology-focused library, rucaparib conditional (AID 1508598); conditions: patient-derived ovarian cancer cells, CellTiter-Glo viability, 144 h, stronger effect = lower value
# [14] = biological target: NAD(+) hydrolase SARM1 (Homo sapiens) (UniProt Q6SZW1); assay: SARM1 TIR NADase inhibitors, cell lysate, NAD-Glo luminescence (AID 1508614;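 active means compound whose remaining NAD level is above about 45 nM, limit read from the data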); conditions: SAM-TIR HEK293T lysate NADase, at 1 µM, stronger effect = higher value
# Chain of NAD(+) hydrolase SARM1 (Homo sapiens) (Q6SZW1 whole entry, looked up): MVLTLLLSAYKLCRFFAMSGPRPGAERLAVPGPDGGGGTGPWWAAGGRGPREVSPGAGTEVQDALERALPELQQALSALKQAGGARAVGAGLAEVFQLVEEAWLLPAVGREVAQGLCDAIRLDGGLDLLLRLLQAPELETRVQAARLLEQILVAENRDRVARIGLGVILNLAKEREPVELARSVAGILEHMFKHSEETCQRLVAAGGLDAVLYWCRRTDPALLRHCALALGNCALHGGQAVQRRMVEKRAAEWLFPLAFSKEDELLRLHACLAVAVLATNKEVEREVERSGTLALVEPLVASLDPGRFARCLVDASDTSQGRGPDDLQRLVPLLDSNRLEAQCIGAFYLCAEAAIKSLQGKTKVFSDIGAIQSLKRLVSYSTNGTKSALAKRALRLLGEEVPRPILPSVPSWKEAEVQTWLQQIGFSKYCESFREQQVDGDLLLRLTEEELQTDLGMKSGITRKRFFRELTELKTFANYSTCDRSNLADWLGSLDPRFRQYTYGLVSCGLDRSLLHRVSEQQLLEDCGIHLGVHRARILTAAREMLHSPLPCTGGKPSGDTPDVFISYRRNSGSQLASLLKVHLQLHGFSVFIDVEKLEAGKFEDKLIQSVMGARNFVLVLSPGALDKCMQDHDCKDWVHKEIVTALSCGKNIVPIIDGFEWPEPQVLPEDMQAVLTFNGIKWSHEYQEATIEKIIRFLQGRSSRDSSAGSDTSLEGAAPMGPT
# [15] = liver-stage malaria parasite growth inhibition, primary screen, cell-based, HepG2, luciferase luminescence, HepG2 viability (AID 624349; in the data active means parasite load remaining mostly below about 12%, no sharp cut-off; inactive means mostly above about 10%;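 further: 100% = mean of DMSO negative control wells on the same plate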); conditions: P. berghei liver stage in HepG2, luciferase luminescence, concentration not given here; parasite load remaining: stronger effect = lower value; viability: measured here: HepG2 viability without parasites
# [16] = sensitizers of A549 cells to miR-34 induction, primary screen, imaging, A549 dox-inducible miR-34, nuclei and caspase counts (AID 1347080;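 active means compounds whose cell count with miR-34 switched on is under 0.7 times the count with it off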); conditions: A549 miR-34 inducible, Hoechst nuclei count, 48 h
# [17] = viability rescue of complex I mutant cybrids, primary screen, cell-based, galactose medium, ATP luminescence (AID 1645843;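 active means z-score of at least 1.8 in each of two replicates, scored against plate mean and spread of sample wells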;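 further: positive z means more ATP and so rescue of galactose-driven cybrid death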); conditions: complex I mutant cybrid cells, 72 h, stronger effect = higher value
# [18] = MELAS cybrid survival, CellTiter-Glo 48 h, stronger effect = higher value
# [19] = Rieske KO mouse fibroblast survival, CellTiter-Glo 72 h
smiles,measurement,setting,value
O=C(CS(=O)Cc1ccco1)NC/C=C\COc1cc(CN2CCCCC2)ccn1 (stereo not drawn),nuclear beta-catenin stimulation,[1]; at 10 µM,-0.3% (inactive)
same,nuclear beta-catenin stimulation,"[1]; stimulation, at 2 µM",-0.8%
same,insulin secretion stimulation,[2],4% (inactive)
same,viability decrease,[3],-4.8% (inactive)
same,tube area decrease,[4],8% (inactive)
same,GLP1 secretion stimulation,[5],-0.5% (inactive)
same,inhibition of viability,[6],2.2% (inactive)
same,viability decrease (inhibition),[7],-8.8% (inactive)
same,viability decrease (inhibition),[8],6.7% (inactive)
same,outcome,[9],inactive
same,outcome,[10],inactive
same,outcome,[11],inactive
COc1nc(N)nc2c1ncn2[C@@H]1O[C@H](CO)[C@@H](O)[C@@H]1O,nuclear beta-catenin stimulation,[1]; at 10 µM,2.7% (inactive)
same,nuclear beta-catenin stimulation,"[1]; stimulation, at 2 µM",0.8%
same,insulin secretion stimulation,[2],-1.9% (inactive)
same,viability decrease,[3],-1.5% (inactive)
same,tube area decrease,[4],5.7% (inactive)
same,GLP1 secretion stimulation,[5],0.9% (inactive)
same,inhibition of viability,[6],-1.43% (inactive)
same,viability decrease (inhibition),[7],-15.5% (inactive)
same,viability decrease (inhibition),[8],-11.9% (inactive)
same,outcome,[9],inactive
same,outcome,[10],inactive
same,outcome,[11],inactive
same,z-score,[12]; [18],0.551 (inactive)
same,z-score,[12]; [19],0.487
same,viability,"[13]; at 0.000305 µM, OCI-C5x cells, with rucaparib 10 µM, 100% = cells with rucaparib alone",129% (inactive)
same,viability,"[13]; at 0.000305 µM, OCI-C5x cells, without rucaparib",109% (inactive)
same,viability,"[13]; at 0.000305 µM, OCI-P5x cells, with rucaparib 20 µM, 100% = cells with rucaparib alone",104% (inactive)
same,viability,"[13]; at 0.000305 µM, OCI-P5x cells, without rucaparib",107% (inactive)
same,viability,"[13]; at 0.00122 µM, OCI-C5x cells, with rucaparib 10 µM, 100% = cells with rucaparib alone",114% (inactive)
same,viability,"[13]; at 0.00122 µM, OCI-C5x cells, without rucaparib",106% (inactive)
same,viability,"[13]; at 0.00122 µM, OCI-P5x cells, with rucaparib 20 µM, 100% = cells with rucaparib alone",101% (inactive)
same,viability,"[13]; at 0.00122 µM, OCI-P5x cells, without rucaparib",105% (inactive)
same,viability,"[13]; at 0.00488 µM, OCI-C5x cells, with rucaparib 10 µM, 100% = cells with rucaparib alone",108% (inactive)
same,viability,"[13]; at 0.00488 µM, OCI-C5x cells, without rucaparib",98% (active)
same,viability,"[13]; at 0.00488 µM, OCI-P5x cells, with rucaparib 20 µM, 100% = cells with rucaparib alone",101% (inactive)
same,viability,"[13]; at 0.00488 µM, OCI-P5x cells, without rucaparib",97.2% (active)
same,viability,"[13]; at 0.0195 µM, OCI-C5x cells, with rucaparib 10 µM, 100% = cells with rucaparib alone",112% (inactive)
same,viability,"[13]; at 0.0195 µM, OCI-C5x cells, without rucaparib",96.1% (active)
same,viability,"[13]; at 0.0195 µM, OCI-P5x cells, with rucaparib 20 µM, 100% = cells with rucaparib alone",94% (active)
same,viability,"[13]; at 0.0195 µM, OCI-P5x cells, without rucaparib",102% (inactive)
same,viability,"[13]; at 0.0781 µM, OCI-C5x cells, with rucaparib 10 µM, 100% = cells with rucaparib alone",113% (inactive)
same,viability,"[13]; at 0.0781 µM, OCI-C5x cells, without rucaparib",99.7% (active)
same,viability,"[13]; at 0.0781 µM, OCI-P5x cells, with rucaparib 20 µM, 100% = cells with rucaparib alone",94.2% (active)
same,viability,"[13]; at 0.0781 µM, OCI-P5x cells, without rucaparib",101% (inactive)
same,viability,"[13]; at 0.313 µM, OCI-C5x cells, with rucaparib 10 µM, 100% = cells with rucaparib alone",101% (inactive)
same,viability,"[13]; at 0.313 µM, OCI-C5x cells, without rucaparib",90.4% (active)
same,viability,"[13]; at 0.313 µM, OCI-P5x cells, with rucaparib 20 µM, 100% = cells with rucaparib alone",98% (active)
same,viability,"[13]; at 0.313 µM, OCI-P5x cells, without rucaparib",97% (active)
same,viability,"[13]; at 1.25 µM, OCI-C5x cells, with rucaparib 10 µM, 100% = cells with rucaparib alone",102% (inactive)
same,viability,"[13]; at 1.25 µM, OCI-C5x cells, without rucaparib",83.3% (active)
same,viability,"[13]; at 1.25 µM, OCI-P5x cells, with rucaparib 20 µM, 100% = cells with rucaparib alone",90.5% (active)
same,viability,"[13]; at 1.25 µM, OCI-P5x cells, without rucaparib",90.1% (active)
same,viability,"[13]; at 5 µM, OCI-C5x cells, with rucaparib 10 µM, 100% = cells with rucaparib alone",92.9% (active)
same,viability,"[13]; at 5 µM, OCI-C5x cells, without rucaparib",84.3% (active)
same,viability,"[13]; at 5 µM, OCI-P5x cells, with rucaparib 20 µM, 100% = cells with rucaparib alone",80.3% (active)
same,viability,"[13]; at 5 µM, OCI-P5x cells, without rucaparib",90% (active)
same,remaining NAD,[14],10 nM (inactive)
O=C(Nc1cccc2c(=O)cc(-c3nn[nH]n3)oc12)c1ccc(OCCCCc2ccccc2)cc1,parasite load remaining,[15],45% (inactive)
same,viability,[15],94.5%
same,nuclear beta-catenin stimulation,[1]; at 10 µM,0.3% (inactive)
same,nuclear beta-catenin stimulation,"[1]; stimulation, at 2 µM",-0.2%
same,insulin secretion stimulation,[2],2.85% (inactive)
same,viability decrease,[3],108% (active)
same,tube area decrease,[4],-18.5% (inactive)
same,GLP1 secretion stimulation,[5],21.5% (active)
same,inhibition of viability,[6],112% (active)
same,viability decrease (inhibition),[7],125% (active)
same,viability decrease (inhibition),[8],88.8% (active)
same,outcome,[11],inactive
same,fold change,"[16]; stronger effect = lower value, cell number ratio, induced over uninduced",0.93 (inactive) and 0.898 (inactive)
same,fold change,[16]; measured here: relative caspase fold change +Dox/-Dox,0.309 and 1.37
same,cell count,"[16]; measured here: total cells with miR-34 induction, stronger effect = lower value",5160 and 10700
same,cell count,[16]; measured here: total cells without miR-34 induction,5550 and 12000
same,z-score,[12]; [18],0.447 (inactive) and -0.129 (inactive)
same,z-score,[12]; [19],0.183 and 0.319
same,z-score,[17],1.36 (inactive)
